From PubChem BioAssay AID504850 (National Center for Advancing Translational Sciences (NCATS), 2011)
The campaign covered roughly 2,300 compounds. About 1,200 (52%) were called active. Inconclusive results (about 34%) are left out. Calls follow the shape of the dose curve; as a rule, active = well fitted inhibition curve with a large enough effect; inconclusive = small, poorly fitted or top-dose-only effect, or effect the other way; inactive = no such curve, though single readings can be large or run the other way. So high a share suggests a set chosen from earlier hits. Some of the results follow.

assay: Confirmation screen for delayed death inhibitors of the malarial parasite plastid, 48 hour incubation; also: nearly all actives have a fitted effect of over 65% in size; details: P. falciparum-infected erythrocytes, luciferase growth; series mostly up to 28.7 µM
Summary of the method: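 Single-generation (48 h, 37 C) exposure of integrated firefly luciferase-reporter P. falciparum in red cells, 0.1% parasitemia at 2% hematocrit, Albumax-supplemented RPMI. Falling luciferase signal marks parasite growth inhibition.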
Potency is read from the fitted curve at half-maximal effect.

Row | SMILES | Potency
1 | CCn1nc(C)c(NC(=O)CC23CC4CC(CC(C4)C2)C3)c1C | inactive
2 | C/C(=C\C(=O)OCCCCCCCCC(=O)O)C[C@@H]1OC[C@H](C[C@@H]2O[C@H]2[C@@H](C)[C@H](C)O)[C@@H](O)[C@H]1O | 1.12 µM (active)
3 | Cc1ccc(NC(=O)CSc2cccc3cccnc23)c(C)c1 | inactive
4 | COc1cccc(/C=C2\SC(N3CCCC(C)C3)=NC2=O)c1OC (stereo not given) | 12.6 µM (active)
5 | Cc1ccc(NC(=O)CN2C(=O)S/C(=C\c3ccccn3)C2=O)cc1C | inactive
6 | O=C(Nc1ccccc1C(F)(F)F)N1CCN(c2ccc3nnc(-c4ccc(F)cc4)n3n2)CC1 | 7.08 µM (active)
7 | CN(Cc1ccc(Cl)c(Cl)c1)C(=O)C1=CC=CN2CCS(=O)(=O)N=C12 | 7.94 µM (active)
8 | O=[N+]([O-])c1c(Nc2ccccc2O)cc(Cl)c2nonc12 | 5.62 µM (active)
9 | CC1(C)Cc2c(ccc3ccccc23)C(c2cc3ccccc3oc2=O)=N1 | 12.6 µM (active)
10 | CNC(=S)N(CCc1c(C)[nH]c2ccc(Cl)cc12)Cc1cccnc1 | 14.1 µM (active)
11 | CC1CCC(NC(=O)CN(C)S(=O)(=O)c2ccc3c(c2)c(=O)n(C)c(=O)n3C)CC1 (stereo not given) | 10 µM (active)
12 | CCOCCCn1c(C)nc2c(c1=O)c1nc3ccccc3nc1n2CCC1=CCCCC1 | 7.08 µM (active)
13 | COc1cccc(NC(=O)c2ccc3c(c2)C(=O)N(CC2CCCO2)C3=O)c1 (stereo not given) | inactive
14 | CCc1ccc(NC2=CC(=O)C(=O)c3ccccc32)cc1 | 0.501 µM (active)
15 | c1ccc(Cn2nnc3c(N4CCCCCC4)ncnc32)cc1 | 14.1 µM (active)
16 | COc1cccc(CN2CCN(c3nc4nonc4nc3N3CCCCC3)CC2=O)c1 | 10 µM (active)
17 | O=[N+]([O-])c1ccc(CNC2CCCc3ccccc32)cc1 (stereo not given) | inactive
18 | CCCCNC(=O)c1onc(CSc2ccccc2C)c1C(=O)O | inactive
19 | O=C(/C=C/Sc1ncn[nH]1)c1ccc(Cl)cc1 | 12.6 µM (active)
20 | COc1ccc(Nc2cccc(Cl)c2)c(C(=O)O)c1 | inactive
21 | CN(CCCN1CCOCC1)C(=O)c1ccc2nc(Cc3cccc(Cl)c3)oc2c1 | 14.1 µM (active)
22 | COc1ccc2c(c1OC)C(=O)OC2Nc1nc(-c2ccccc2)cs1 (stereo not given) | 10 µM (active)
23 | CC1(C)CC(=O)C=C(NC2=CC3OC(c4ccccc4)OCC3OC2=O)C1 (stereo not given) | inactive
24 | COc1ccc(S(=O)(=O)NCc2ccco2)cc1-c1nnc2c3ccccc3c(C)nn12 | 11.2 µM (active)
25 | CCOc1ccc2c(c1)C(c1ccccc1)=NNC(c1ccccc1)=N2 | 12.6 µM (active)
26 | O=C(CCl)c1ccc2c(c1)CCN2C(=O)C1CCCCC1 | 11.2 µM (active)
27 | COc1ccc(-c2cc(C(=O)N/N=C/c3sccc3C)c3ccccc3n2)c(OC)c1 | 12.6 µM (active)
28 | O=C(COC(=O)c1ccc(O)cc1O)Nc1ccc2ccccc2c1 | inactive

Row | SMILES | Potency
29 | Cn1nc(C(F)(F)F)c(C(=O)Nc2ccc(F)cc2F)c1Sc1ccc(C(F)(F)F)cc1 | 12.6 µM (active)
30 | O=C(c1ccco1)N1CCN(C(=O)C2CCCc3c2[nH]c2ccc(Cl)cc32)CC1 (stereo not given) | 14.1 µM (active)
31 | Cc1cc(Sc2nnc(/N=C/N(C)C)s2)c2ccccc2n1 | 10 µM (active)
32 | CSc1ccccc1OCc1cc(C(=O)N(C)CCc2c(C)n[nH]c2C)no1 | 12.6 µM (active)
33 | Cc1cc(C)c2[nH]c(C(=O)N3CCC(n4nccc4NC(=O)C4CC4)CC3)c(C)c2c1 | 12.6 µM (active)
34 | COC1C(OC(=O)/C=C/C=C/C=C/C=C/C(=O)O)CCC2(CO2)C1C1(C)OC1CC=C(C)C (stereo not given) | 0.0562 µM (active)
35 | CCCCCNc1nc2sc3c(c2c(=O)n1-c1cccc(Cl)c1)CCN(C)C3 | 7.08 µM (active)
36 | O=C(CCCO)NNc1c2ccccc2nc2ccccc12 | 11.2 µM (active)
37 | Cc1noc(C)c1C(=O)Nc1nc(-c2ccc(F)cc2)cs1 | inactive
38 | CCSc1nnc(N2C(=O)c3ccc(C(=O)c4ccc(C(=O)O)cc4)cc3C2=O)s1 | inactive
39 | O=C(OCC(=O)N1CCN(c2ccccc2)CC1)c1cc(Cl)ccc1[N+](=O)[O-] | inactive
40 | O=C(C[C@@H]1C/C=C\CC[C@@H](Cc2ccc(F)cc2)C(=O)OC[C@@H]2CCCN2C1=O)NCCO | 12.6 µM (active)
41 | O=C(COc1ccc(Br)cc1)Nc1cc(S(=O)(=O)N2CCCCC2)ccc1N1CCCCC1 | 5.62 µM (active)
42 | CC(=O)c1ccccc1OCC(O)CN1CCN(C(c2ccccc2)c2ccccc2)CC1 (stereo not given) | 2.24 µM (active)
43 | C=C1C(=O)O[C@@H]2[C@H]1CC[C@H](C)[C@]1(O)CCC(=O)[C@@]21C | 12.6 µM (active)
44 | Cc1cccc(NC(=O)[C@H](Cc2c[nH]c3ccccc23)NC(=O)[C@@H]2Cc3ccccc3CN2)c1 | 10 µM (active)
45 | O=S(=O)(CC(CN1CCCCC1)N1CCCCC1)c1ccccc1 (stereo not given) | 11.2 µM (active)
46 | COc1ccc(NC2=C(NC(C)=O)C(=O)c3ccccc3C2=O)cc1 | 7.08 µM (active)
47 | O=C(N/N=C/c1ccc([N+](=O)[O-])cc1)c1cccc(N2CCCC2=O)c1 | 11.2 µM (active)
48 | COC(=O)C1=C(C)NC2=C(C(=O)CC(c3cccs3)C2)C1c1ccsc1 (stereo not given) | 14.1 µM (active)
49 | CCOC(=O)c1c(C)[nH]c(C(=O)Nc2cc(OCC)c(N3CCOCC3)cc2OCC)c1C | 2.51 µM (active)
50 | COc1cccc(F)c1C(C[N+](=O)[O-])c1c(N)n(C)c(=O)n(C)c1=O (stereo not given) | 5.01 µM (active)
51 | CCN(CC)CCC[C@H](C)Nc1ccnc2cc(Cl)ccc12 | 0.501 µM (active)
52 | Cc1ccccc1-n1nc2c(c1NC(=O)C1CCCC1)CS(=O)(=O)C2 | inactive
53 | CCC1OC(=O)C[C@@H](O)[C@H](C)[C@@H](OC2OC(C)CC(N(C)C)C2O)[C@@H](CC=O)C[C@@H](C)C(=O)/C=C/[C@]2(C)OC2C1C (stereo not given in full) | 11.2 µM (active)
54 | CC(CCc1ccccc1)NC(=O)COC(=O)c1ccc(S(C)(=O)=O)c([N+](=O)[O-])c1 (stereo not given) | inactive
55 | CC1CCN(C(=O)Cn2c(=O)oc3cc(S(=O)(=O)N4CCCCC4)ccc32)CC1 | 15.8 µM (active)
